Source: PubChem BioAssay (Tox21)
“And” between values parts separate entries of the source, which are not always exact repeats. Identical values can stand only once. Inconclusive results are not listed. Where a structure was tested more than once in an assay, its records may differ in their call. The source made the active and inactive calls. Unless noted, calls come from the whole dose curve; as a rule, active = well fitted curve in the direction sought with a large enough effect in the repeat runs; inconclusive = weak or mixed curves; inactive = no such curve, though single readings can be large; an effect the other way counts as inactive or inconclusive.

Experiments:
[1] = qHTS assay for small molecule agonists of the p53 signaling pathway (AID 651631; calls by dose curve; note: nearly all actives have a fitted effect of over 15% in size; note: potency is the fitted concentration of half-maximal effect)
Summary of the method: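 Agonist mode screen using a stably integrated beta-lactamase gene under p53 response elements in HCT-116 cells. Compound exposure lasts 16 h at 37 °C; fluorescence intensity is measured following 2 h FRET substrate loading.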

[2] = qHTS assay for small molecules that induce genotoxicity in human embryonic kidney cells expressing luciferase-tagged ATAD5 (AID 651632); note: nearly all actives have a fitted effect of over 15% in size; note: potency is the fitted concentration of half-maximal effect
Summary of the method: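 Luminescence read-out: after 16 hr compound exposure at 37C, ATAD5-luciferase HEK293T cells received Amplite, 30 min RT, then CCD imaging. A rise in signal marks genotoxic stress.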

[3] = qHTS assay for small molecule agonists of the p53 signaling pathway - cell viability (AID 651633; calls by dose curve; note: nearly all actives have a fitted effect of over 30% in size; note: potency is the fitted concentration of half-maximal effect)
Summary of the method: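 Viability counter-read: CellTiter-Glo luminescence (30 min, room temperature) in the same p53RE-bla plates. These plates had been exposed to compounds for 16 h at 37 C.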

[4] = qHTS assay for small molecules that induce genotoxicity in human embryonic kidney cells expressing luciferase-tagged ATAD5 - cell viability (AID 651634; calls by dose curve; note: nearly all actives have a fitted effect of over 25% in size; note: potency is the fitted concentration of half-maximal effect)
Summary of the method: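 HEK293T ATAD5-luc cells, 2,000/well; compound 15.5 hr, 37C/5% CO2; CellTiter-Fluor 30 min, 37C; fluorescence read.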

[5] = qHTS assay for small molecule disruptors of the mitochondrial membrane potential - cell viability (AID 720634; calls by dose curve;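 note: human HepG2 liver cancer cells; series mostly up to about 83 µM; nearly all actives have a fitted effect of over 20% in size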)
Summary of the method: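 Luminescence from CellTiter-Glo (ATP content) gave viability in HepG2 cells, read in the same wells as the MMP dye assay after 1 hr compound exposure at 37 C.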

[6] = qHTS assay to test for compound auto fluorescence at 590 nm (red) in HepG2 cells (AID 720674)
Summary of the method: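 1 hr compound incubation on HepG2 cells, 37 C, 5% CO2; plate read ex 540 nm / em 590 nm; intensities reported as Rose Bengal sodium equivalents.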

[7] = qHTS assay to test for compound auto fluorescence at 535 nm (green) in HepG2 cells (AID 720675)
[8] = qHTS assay to test for compound auto fluorescence at 460 nm (blue) in HEK293 cells (AID 720678)
Summary of the method: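 Auto fluorescence in the blue band was quantified as triamterene equivalency. HEK293 cells were seeded at 2,000/well, dosed after a 4-5 hr attachment, and kept overnight at 37C before the 405/460 nm reading.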

[9] = qHTS assay to test for compound auto fluorescence at 590 nm (red) in HEK293 cells (AID 720679)
Summary of the method: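 Autofluorescence equivalency to Rose Bengal sodium, 540/590nm, in HEK293 cells exposed overnight to 23 nL compound per well.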

[10] = qHTS assay to test for compound auto fluorescence at 535 nm (green) in HEK293 cells (AID 720680)
[11] = qHTS assay to test for compound auto fluorescence at 460 nm (blue) in HEK293 cell free culture (AID 720681)
Summary of the method: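 Blue fluorescence (Ex 405/Em 460 nm, triamterene-equivalent) was read immediately after pin transfer of compound or DMSO into medium (DMEM, 10% FBS) without cells.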

[12] = qHTS assay to test for compound auto fluorescence at 535 nm (green) in HEK293 cell free culture (AID 720682)
Summary of the method: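 No cells present: wells hold DMEM supplemented with 10% FBS, into which compound or vehicle is pinned. Green emission is then recorded (485 nm excitation, 535 nm emission) and scaled to fluorescein.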

[13] = qHTS assay to test for compound auto fluorescence at 590 nm (red) in HEK293 cell free culture (AID 720683)
Summary of the method: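 Red-channel autofluorescence of compounds in culture medium (DMEM, 10% FBS), no cells, measured at 540/590 nm. Rose Bengal sodium is the reference fluorophore for equivalence.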

[14] = qHTS assay to test for compound auto fluorescence at 590 nm (red) in HepG2 cell free culture (AID 720684)
Summary of the method: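 Cell-free; medium MEM + 10% FBS; compound or DMSO added by pintool; read Ex 540/Em 590 nm; Rose Bengal sodium as red reference fluorophore.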

[15] = qHTS assay to test for compound auto fluorescence at 460 nm (blue) in HepG2 cell free culture (AID 720685)
Summary of the method: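 Cell-free plates of MEM plus 10% FBS received 23 nL compound or DMSO vehicle; blue-channel (405/460 nm) intensity scored against triamterene as reference fluorophore.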

[16] = qHTS assay to test for compound auto fluorescence at 535 nm (green) in HepG2 cell free culture (AID 720686)
[17] = qHTS assay to test for compound auto fluorescence at 460 nm (blue) in HepG2 cells (AID 720687)
Summary of the method: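 Blue-channel autofluorescence (Ex/Em 405/460 nm, triamterene-equivalent) was measured after 1 hr compound exposure at 37 C, 5% CO2. Cells were HepG2, plated overnight at 37 C in MEM plus 10% FBS.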

[18] = qHTS assay for small molecule disruptors of the mitochondrial membrane potential (AID 720635); note: potency is the fitted concentration of half-maximal effect
Summary of the method: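 Mitochondrial membrane potential tracked with Mito-MPS dye, red aggregates (ex 540/em 590 nm) against green monomers (ex 490/em 535 nm). Compound treatment 1 hr at 37C, dye 30 min in HepG2.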

[19] = molecular target: Glucocorticoid receptor (Homo sapiens) (UniProt P04150); test: qHTS assay to identify small molecule agonists of the glucocorticoid receptor (GR) signaling pathway (AID 720691; active = well fitted activation curve with a large enough effect in the signal ratio in the repeat runs, not every such curve was filed as active; the % refers to the signal ratio)
Summary of the method: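 HeLa GR-bla reporter line; cells pre-incubated 4 h, compound in DMSO 18 h at 37 C; LiveBLAzer B/G FRET substrate 2 h RT; fluorescence intensity read-out.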

[20] = molecular target: Glucocorticoid receptor (Homo sapiens) (UniProt P04150); test: qHTS assay to identify small molecule antagonists of the glucocorticoid receptor (GR) signaling pathway (AID 720692; active = well fitted inhibition curve with a large enough effect in the signal ratio in the repeat runs, not every such curve was filed as active; the % refers to the signal ratio)
Summary of the method: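 Read-out: beta-lactamase FRET substrate fluorescence, 2 h at room temperature, in HeLa cells stably carrying a GRE-driven bla reporter. Compounds were co-incubated with 5 nM dexamethasone agonist (final) for 18 h at 37 C.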

Measured: Potency

Sequence of Glucocorticoid receptor (Homo sapiens) (P04150 whole entry, looked up): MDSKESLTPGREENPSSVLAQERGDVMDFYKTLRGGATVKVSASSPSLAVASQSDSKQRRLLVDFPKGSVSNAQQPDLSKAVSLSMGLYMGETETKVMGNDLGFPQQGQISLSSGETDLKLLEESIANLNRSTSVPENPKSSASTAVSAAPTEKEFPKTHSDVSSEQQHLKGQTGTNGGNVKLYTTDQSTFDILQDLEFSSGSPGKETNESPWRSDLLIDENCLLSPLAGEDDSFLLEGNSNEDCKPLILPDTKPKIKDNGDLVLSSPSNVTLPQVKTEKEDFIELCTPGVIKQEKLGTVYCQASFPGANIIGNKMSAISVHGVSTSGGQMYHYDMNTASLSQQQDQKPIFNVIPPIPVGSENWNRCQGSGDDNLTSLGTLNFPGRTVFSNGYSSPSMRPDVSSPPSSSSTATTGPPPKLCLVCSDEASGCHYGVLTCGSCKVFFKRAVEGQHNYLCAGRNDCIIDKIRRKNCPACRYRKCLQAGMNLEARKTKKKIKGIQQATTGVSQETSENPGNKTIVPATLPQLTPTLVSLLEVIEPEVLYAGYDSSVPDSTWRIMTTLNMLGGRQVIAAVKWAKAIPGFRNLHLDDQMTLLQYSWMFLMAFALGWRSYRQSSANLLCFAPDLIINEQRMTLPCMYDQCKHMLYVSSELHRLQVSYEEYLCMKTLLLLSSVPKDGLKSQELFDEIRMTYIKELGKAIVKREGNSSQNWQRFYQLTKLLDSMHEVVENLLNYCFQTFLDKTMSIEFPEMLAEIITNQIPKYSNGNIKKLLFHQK

CC(C)OS(C)(=O)=O
not listed: [18] | [19] | [20]
inactive: all other assays above

O=CC(Br)(Br)Br
active: [1] 13.6 µM | [2] 9.66 µM | [4] 30.5 µM | [18] 30.5 µM
not listed: [5] | [19] | [20]
inactive: all other assays above

CCCCCCCCCBr
not listed: [18] | [20]
inactive: all other assays above

CC(=O)O[C@H]1CC[C@@]2(C)C(=CC[C@@H]3[C@@H]2CC[C@]2(C)C(=O)CC[C@@H]32)C1
inactive and 54.5 µM (active): [18]
not listed: [4]
inactive: all other assays above

Oc1ccc(C(c2ccc(O)cc2)(C(F)(F)F)C(F)(F)F)cc1
active: [1] 60.8 µM and 54.5 µM | [3] 68.2 µM and 43.3 µM | [18] 2.72 µM and 4.86 µM
not listed: [19] | [20]
inactive: all other assays above

CC(C)CC(C)N (configuration not stated)
inactive: all assays above

FC(F)(F)c1cccc(C2=CCN(CCc3ccc4ccccc4c3)CC2)c1
not listed: [18]
inactive: all other assays above

C[C@]12CC[C@@H]3c4ccc(OC(=O)N(CCCl)CCCl)cc4CC[C@H]3[C@@H]1CC[C@@H]2O
active: [1] 21.1 µM
not listed: [13]
inactive: all other assays above

CCCCCCCCCCCCCN1CC(C)OC(C)C1 (configuration not stated)
not listed: [18]
inactive: all other assays above

O=C1NCN(c2ccccc2)C12CCN(CC1COc3ccccc3O1)CC2 (configuration not stated)
not listed: [19] | [20]
inactive: all other assays above

CC(C)CCCCCCCOP(=O)(Oc1ccccc1)Oc1ccccc1
not listed: [2] | [4] | [5] | [18]
inactive: all other assays above

COc1cc(C=O)cc2c1[C@H](COC(N)=O)[C@]1(OC(C)=O)ON2C[C@H]2[C@@H]1N2C(C)=O
active: [1] 1.54 µM
not listed: [3] | [4] | [9] | [19] | [20]
inactive: all other assays above

c1ccc2c(c1)OCC(C1=NCCN1)O2 (configuration not stated)
active: [18] 27.8 µM
not listed: [1] | [19] | [20]
inactive: all other assays above
